From PubChem BioAssay
A selection: hits, their analogues and other compounds. The true share with any hit is near 0.46%.
Mito fusion act – blocks mitochondrial division or promotes mitochondrial fusion | S. cerevisiae fusion-defective mutant growth rescue, CellTiterGlo 48 h | Potency, µM (highest dose often 46.1 µM), usual class: activators | 320,000 tested, 0.23% active; note: nearly all actives have a fitted effect of over 45% in size
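Yeast fusion mutant, YPEG (non-fermentable carbon), compound, 48 h at 37C non-permissive; CellTiterGlo added, 10 min RT, luminescence read. Rescued growth = division inhibition.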
PTAP TSG101 blk – blocks PTAP/TSG101 interaction to inhibit HIV-1 budding; Q99816; Fluorescence polarization, FITC-PTAP peptide / Tsg101 binding; Potency, µM (titrated, usually from 115 µM), hits mostly inhibitors; 340,000 tested, under 10 active; active = well fitted inhibition curve with a large enough effect in the main read-out, with a control signal flat, not every such curve was filed as active; inconclusive = small, poorly fitted or top-dose-only effect, or effect the other way, or a change in a side signal; inactive = no such curve, though single readings can be large or run the other way
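Fluorescence polarization binding of Tsg101 binding domain (10 uM final) to FITC-labeled PTAP peptide (50 nM final) in HEPES pH 7.5 buffer with NaCl, Tween 20, EDTA, TCEP. Compounds added before peptide; binding 20 min at RT.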
GALK inhibitor – inhibitors of human galactokinase | Purified GALK, Kinase-Glo residual ATP luminescence | Potency, µM (top dose mostly 57.5 µM), most hits filed as inhibitors | 270,000 tested, 0.007% active | AID 1868
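GALK at 5 nM final was combined with compound, 35 uM ATP and 100 uM galactose in HEPES pH8.0 with MgCl2 and DTT. The reaction ran one hour at room temperature before luminescent ATP detection.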
S-ASM inh – human S-ASM enzyme inhibition. placental ASM, HMU-PC fluorogenic substrate, 60 min. Potency, µM (top dose mostly 57.5 µM), most hits filed as inhibitors. 340,000 tested, 0.006% active
Target sequence (P17405 47-631 limits assumed): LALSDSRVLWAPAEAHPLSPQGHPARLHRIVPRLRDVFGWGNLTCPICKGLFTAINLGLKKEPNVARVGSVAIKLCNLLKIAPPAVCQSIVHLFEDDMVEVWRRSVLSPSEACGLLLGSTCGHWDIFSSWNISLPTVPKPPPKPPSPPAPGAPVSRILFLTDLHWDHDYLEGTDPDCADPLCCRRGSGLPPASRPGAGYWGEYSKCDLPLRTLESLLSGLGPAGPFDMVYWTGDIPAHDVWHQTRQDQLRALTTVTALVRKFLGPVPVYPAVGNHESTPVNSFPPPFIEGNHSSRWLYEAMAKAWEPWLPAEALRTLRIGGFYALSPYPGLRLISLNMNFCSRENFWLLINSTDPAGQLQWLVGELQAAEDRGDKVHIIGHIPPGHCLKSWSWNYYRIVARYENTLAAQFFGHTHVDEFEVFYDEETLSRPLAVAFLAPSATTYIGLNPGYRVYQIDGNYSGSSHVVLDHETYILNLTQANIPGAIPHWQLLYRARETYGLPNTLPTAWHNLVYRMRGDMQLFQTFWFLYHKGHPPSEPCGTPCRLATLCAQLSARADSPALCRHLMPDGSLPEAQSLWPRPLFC
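Fluorescence read-out (Ex 386 nm, Em 447 nm) after stopping the reaction at pH 10. Enzyme: ASM from human placenta; substrate HMU-PC0, 9 uM final; 60 min, 37 °C. Compound preincubation 10 min, ambient temperature.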
AT treatment – candidate therapy for ataxia-telangiectasia. AID 485349. F2112 A-T fibroblasts, KAP-1 phosphorylation AlphaLISA; neocarzinostatin DNA damage 30 min before lysis. Potency, µM (doses to about 57.5 µM), hits mostly activators. 320,000 tested, 0.19% active; note: nearly all actives have a fitted effect of over 45% in size
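ATM-like activity read as KAP-1 phosphorylation via AlphaLISA donor/acceptor antibody pairs after lysis and 6 hr at 25C. Cells were ATM-null patient fibroblasts (F2112, hTERT), dosed 60 min, then exposed to the DSB inducer NCS for 30 min.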
Integrin act MD – integrin-mediated muscular dystrophy alleviation activation. alpha7betagal myoblasts, beta-gal FDG fluorescence, 48 h. Potency, µM (doses to about 38.3 µM), actives largely listed as activators. 350,000 tested, 0.064% active; note: nearly all actives have a fitted effect of over 60% in size
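Alpha7betagal+/- myoblasts (passage 13) were plated 16-24 hr, then exposed to compounds (1:260 dilution of DMSO stock) for 48 hours at 37C. After MPER lysis, β-galactosidase reporter activity was read as FDG fluorescence (ex 480/em 540) after 30 minutes.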
Of the large screens only hits and unclear results are named; the others gave an inactive call; ! = not confirmed by another sample. Unless noted, calls come from the whole dose curve; as a rule, active = well fitted curve in the direction sought with a large enough effect; inconclusive = small, poorly fitted or top-dose-only effect, or another doubt; inactive = no such curve, though single readings can be large; an effect the other way counts as inactive or inconclusive.

COc1cc2nc(C3CCC3)nc(N3CCN(c4ccccc4OC)CC3)c2cc1OC	Mito fusion act 14µM (no result: GALK inhibitor)
N#Cc1ccc(S(=O)(=O)NC2CC2)cc1	none
CC(C)(C)N/C=C(\C#N)S(=O)(=O)c1ccc(Br)cc1	Integrin act MD 11µM
COc1ccc(NC(=O)C2C3C=CC4(O3)C2C(=O)N(CCN2CCCCC2)C4C(=O)NC2CCCC(C)C2C)cc1 (stereo not drawn)	Mito fusion act 32µM
Cc1cc2c(s1)c1c(n2C)C(=O)N(Cc2ccccc2F)C1	none (no result: PTAP TSG101 blk, GALK inhibitor, S-ASM inh, Integrin act MD)
CCOC(=O)c1cc(-c2ccc(OC)cc2)n(CCC(=O)Nc2ccccc2OC)c1C	none (no result: PTAP TSG101 blk, GALK inhibitor, S-ASM inh, AT treatment, Integrin act MD)
COc1cc(/C=C(\CC(=O)O)c2nc3ccccc3s2)cc(OC)c1O	none
CCCC(O)(c1ccccc1)C(CN1CCOCC1)c1ccccc1 (stereo not drawn)	none
CCOc1cc(/C=N/NC(=O)c2nn(C)cc2Br)ccc1OCc1ccccc1Cl	Mito fusion act 4µM (no result: GALK inhibitor)
COc1ccc(CN2CCN(c3ncnc4scc(-c5ccc(F)cc5)c34)CC2)cc1	AT treatment 14µM
Cc1ccc(Cl)cc1N1CCN(C(=O)CSc2nnc3n2C(C)(C)Cc2ccccc2-3)CC1	Mito fusion act 16µM (no result: AT treatment)
CC1=C/C(=C\C=C(C#N)C#N)N(C)c2ccccc21	AT treatment 13µM
CCOC(=O)c1ccc(N2C(=O)c3n[nH]c(C)c3C2c2ccco2)cc1 (stereo not drawn)	none
Cn1c2cc(Br)sc2c2cnn(Cc3ccc(F)cc3)c(=O)c21	none (no result: PTAP TSG101 blk, GALK inhibitor, S-ASM inh, Integrin act MD)
Cc1noc(C)c1C(=O)Nc1nccs1	none
Cc1ccc(/C=N/n2c(C)nc3ccccc3c2=O)s1	none (no result: PTAP TSG101 blk, S-ASM inh, Integrin act MD)
COc1cccc(-c2coc3cc4oc(=O)c(CCC(=O)O)c(C)c4cc23)c1	Mito fusion act 22µM
CC(C(=O)NC1CCCC1)N(C(=O)Cn1nnc(-c2ccc(F)cc2)n1)c1ccccc1F (stereo not drawn)	Mito fusion act 7.1µM
COc1cccc(-c2coc3c(C)c4oc(=O)c(CCC(=O)O)c(C)c4cc23)c1	none
COc1ccc(C(C)=O)cc1COC(=O)CSCC(=O)Nc1ccc(C)cc1	none (no result: GALK inhibitor)
CCOC(=O)C1(Cc2cccc(Cl)c2)CCCN(C(=O)CN2C(=O)CSC2=O)C1 (stereo not drawn)	none
CCNC(=O)COc1ccc(/C=C2\COc3ccccc3C2=O)cc1OC	AT treatment 25µM
CCOC(=O)c1cc(-c2ccc(OC)cc2)n(CCC(=O)NCc2ccccc2OC)c1C	none (no result: PTAP TSG101 blk, GALK inhibitor, S-ASM inh, AT treatment, Integrin act MD)
C[C@]12CC[C@@H]3c4ccc(O)cc4CC[C@H]3[C@@H]1CC[C@@H]2O	Mito fusion act 23µM! (no result: Integrin act MD)
Cc1cc(C)c(C#N)c(SCc2ccccc2C)n1	Mito fusion act 7.1µM (no result: GALK inhibitor)
Cc1cc(C)nc(NC(=O)c2ccc(Cl)cc2Cl)n1	Integrin act MD 10µM
C=CCn1c(SCC(=O)N2CCc3ccccc3C2)nc2sc(C)c(C)c2c1=O	Mito fusion act 13µM
Cc1cccc(-c2ccc3ncnc(NCc4cccc(F)c4)c3c2)c1	none (no result: PTAP TSG101 blk, GALK inhibitor, S-ASM inh, Integrin act MD)
Cc1cc(C)c(OCC(O)CN2CCN(C(=O)c3ccccc3)CC2)c(C)c1 (stereo not drawn)	none
CN1/C(=C/C=C(C#N)C#N)C(C)(C)c2ccccc21	PTAP TSG101 blk inconclusive
N.N.O=C(O)C1(C(=O)O)CCC1.[Pt+2]	none (no result: PTAP TSG101 blk, GALK inhibitor, S-ASM inh, AT treatment, Integrin act MD)
O=C(C1CCCN(Cc2ccccc2F)C1)N1CCCCC1 (stereo not drawn)	none
CCN1C(=O)[C@H]2[C@@H](c3ccc(-c4ccc(Cl)c(Cl)c4)cc3)N[C@@](CC(C)C)(C(=O)OC)[C@H]2C1=O	AT treatment 35µM (no result: GALK inhibitor)
Cc1cc(C)c(C#N)c(SCc2ccccc2F)n1	none
